Laboratory results as given in PubChem BioAssay (NCI).
The panel holds about 79,000 compounds, 15% with a hit somewhere; the sample as a whole holds those more often. Active and inactive are the calls of the source. Rule as the data show it: active = growth inhibition above about 70%; inactive = the rest.

What was measured:
[1] = NCI Yeast Anticancer Drug Screen. Data for the mlh1 strain (AID 171);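 also: 0% = growth of vehicle-treated control cultures of the same strain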; conditions: S. cerevisiae mlh1 strain growth inhibition, active compounds read high
Summary of the method: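 Compounds are applied to a genetically altered yeast strain, and its growth is compared with that of vehicle-treated cultures to give percent inhibition.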

[2] = NCI Yeast Anticancer Drug Screen. Data for the mlh1 rad18 strain (AID 175); conditions: S. cerevisiae mlh1 rad18 strain growth inhibition, active compounds read high
Summary of the method: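 Cells of a genetically altered yeast strain, deficient in DNA damage repair, were treated with compound. Their growth was then compared with that of vehicle-treated cultures to give inhibition.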

[3] = NCI Yeast Anticancer Drug Screen. Data for the rad18 strain (AID 177); conditions: S. cerevisiae rad18 mutant growth inhibition, active compounds read high
Summary of the method: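 Compounds are applied to a repair-deficient yeast strain, and growth is compared with that of vehicle-treated cultures to give percent inhibition.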

[4] = NCI Yeast Anticancer Drug Screen. Data for the rad52 strain (AID 147);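 also: 0% = growth of vehicle-treated control cultures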; conditions: S. cerevisiae rad52 mutant growth inhibition, active compounds read high
Summary of the method: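 DNA repair-defective yeast; compound exposure; growth scored against vehicle controls.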

[5] = NCI Yeast Anticancer Drug Screen. Data for the wt1 strain (AID 149);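 also: 0% = growth of vehicle-treated wt1 cultures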; conditions: S. cerevisiae wt1 strain (SPY 50644) growth inhibition, active compounds read high
Summary of the method: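 Vehicle-normalised growth inhibition; strain wt1; compound exposure.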

[6] = NCI Yeast Anticancer Drug Screen. Data for the rad50EPP+ strain (AID 151);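 also: 0% = growth of vehicle-treated control cultures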; conditions: S. cerevisiae rad50 mutant strain, active compounds read high
Summary of the method: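 rad50EPP+ yeast treated with test compounds. Readout: growth vs vehicle control.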

[7] = NCI Yeast Anticancer Drug Screen. Data for the mgt1 strain (AID 153); conditions: S. cerevisiae mgt1 mutant growth inhibition, active compounds read high
Summary of the method: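 Growth inhibition relative to vehicle controls was scored for the mgt1 yeast strain after compound exposure.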

[8] = NCI Yeast Anticancer Drug Screen. Data for the rad50 strain (AID 155);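 also: 0% = growth of vehicle-only cultures of the same strain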; conditions: S. cerevisiae rad50 strain growth inhibition, active compounds read high
Summary of the method: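 A DNA repair-deficient yeast mutant serves as the test organism; compound-induced growth inhibition is calculated against vehicle-treated cells.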

[9] = NCI Yeast Anticancer Drug Screen. Data for the mec2-1 strain (AID 157); conditions: S. cerevisiae mec2-1 strain, active compounds read high
Summary of the method: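 Growth inhibition is read against vehicle-treated controls after compound exposure of the mec2-1 yeast strain, which is defective in DNA damage repair or cell cycle control.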

[10] = NCI Yeast Anticancer Drug Screen. Data for the rad14 strain (AID 159);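 also: 0% = growth of vehicle-treated control cultures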; conditions: S. cerevisiae rad14 strain growth inhibition, active compounds read high
Summary of the method: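 Vehicle-treated cultures served as the baseline for growth inhibition of a DNA repair-mutant yeast strain exposed to each compound.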

[11] = NCI Yeast Anticancer Drug Screen. Data for the sgs1 mgt1 strain (AID 161);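 also: 0% = growth of cultures given vehicle only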; conditions: S. cerevisiae sgs1 mgt1 strain, active compounds read high
Summary of the method: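 Percent growth inhibition was derived by comparing compound-exposed mutant yeast with vehicle-exposed cultures. The strain carries alterations in DNA damage repair.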

[12] = NCI Yeast Anticancer Drug Screen. Data for the cln2 rad14 strain (AID 165);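 also: 0% = growth equal to vehicle treated cultures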; conditions: S. cerevisiae cln2 rad14 strain, active compounds read high
Summary of the method: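 Growth inhibition, relative to vehicle-treated controls, is the read-out. The test organism is a yeast strain with defined genetic alterations, cln2 rad14.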

[13] = NCI Yeast Anticancer Drug Screen. Data for the bub3 strain (AID 167); conditions: S. cerevisiae bub3 mutant strain, active compounds read high
Summary of the method: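 Inhibition values come from growth of compound-treated mutant yeast normalised to vehicle-treated controls.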

[14] = NCI Yeast Anticancer Drug Screen. Data for the wt2 strain (AID 169);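 also: 0% = growth of vehicle-treated yeast cultures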; conditions: S. cerevisiae wt2 strain growth inhibition, active compounds read high
Summary of the method: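 Compound exposure of yeast; growth compared with vehicle controls; inhibition reported.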

[15] = NCI Yeast Anticancer Drug Screen. Data for the sgs1 strain (AID 173);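 also: 0% = growth of vehicle-only control cultures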; conditions: S. cerevisiae sgs1 mutant, active compounds read high
Summary of the method: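 Compounds applied to genetically altered yeast; growth compared with vehicle-treated cultures to give % inhibition.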

[16] = at 5.0 µM (retest, dose inferred, filed as 0.5)
[17] = at 50.0 µM (retest, dose inferred, filed as 5.0)

Measured: growth inhibition

c1ccc2nc3c(nc2c1)sc1ccccc13
inactive: [1]; at 1.2 µM 4% | [1]; at 3.7 µM 3% | [1]; at 11.0 µM 19% | [1]; at 33.0 µM 28% | [1]; at 100.0 µM 23% | [2]; [16] -71% | [2]; [17] 14% | [2]; at 50.0 µM 61.9% | [3]; at 1.2 µM 4% | [3]; at 3.7 µM 21% | [3]; at 11.0 µM 45% | [3]; at 33.0 µM 52% | [3]; at 100.0 µM 47%

CC1=COC2=C(C)C(=O)C(=O)c3c(C)ccc1c32
active: [4]; at 100.0 µM 93% | [5]; at 33.0 µM 77% | [5]; at 100.0 µM 96% | [7]; at 33.0 µM 89% | [7]; at 100.0 µM 94% | [8]; at 33.0 µM 85% | [8]; at 50.0 µM 88.3% | [8]; at 100.0 µM 93% | [9]; at 33.0 µM 80% | [9]; at 50.0 µM 89.2% | [9]; at 100.0 µM 95% | [10]; at 33.0 µM 79% | [10]; at 100.0 µM 95% | [11]; at 50.0 µM 77.5% | [12]; at 50.0 µM 77.8% | [13]; at 3.7 µM 70% | [13]; [16] 77% | [13]; at 11.0 µM 84% | [13]; at 33.0 µM 91% | [13]; [17] 82% | [13]; at 50.0 µM 81% | [13]; at 100.0 µM 93% | [14]; at 100.0 µM 91% | [2]; [17] 71% | [2]; at 50.0 µM 80% | [3]; at 33.0 µM 79% | [3]; at 100.0 µM 93%
inactive: [4]; at 1.2 µM 20% | [4]; at 3.7 µM 23% | [4]; at 11.0 µM 30% | [4]; at 33.0 µM 68% | [5]; at 1.2 µM 30% | [5]; at 3.7 µM 38% | [5]; at 11.0 µM 45% | [6]; at 1.2 µM 2% | [6]; at 3.7 µM 7% | [6]; at 11.0 µM 19% | [6]; at 33.0 µM 42% | [6]; at 100.0 µM 60% | [7]; at 1.2 µM 41% | [7]; at 3.7 µM 28% | [7]; at 11.0 µM 37% | [8]; at 1.2 µM 34% | [8]; at 3.7 µM 39% | [8]; [16] 25% | [8]; at 11.0 µM 53% | [8]; [17] 47% | [9]; at 1.2 µM 43% | [9]; at 3.7 µM 40% | [9]; [16] 36% | [9]; at 11.0 µM 48% | [9]; [17] 59% | [10]; at 1.2 µM 10% | [10]; at 3.7 µM 17% | [10]; at 11.0 µM 20% | [11]; [16] 51% | [11]; [17] 67% | [12]; [16] 16% | [12]; [17] 32% | [13]; at 1.2 µM 67% | [14]; at 1.2 µM -19% | [14]; at 3.7 µM -18% | [14]; at 11.0 µM -19% | [14]; at 33.0 µM 6% | [2]; [16] 5% | [3]; at 1.2 µM -3% | [3]; at 3.7 µM 18% | [3]; at 11.0 µM 30%

COc1ccc2c(c1)CCCC(Br)C2=O (centres undefined)
inactive: [4]; at 1.2 µM 12% | [4]; at 3.7 µM 17% | [4]; at 11.0 µM 27% | [4]; at 33.0 µM 64% | [5]; at 1.2 µM 14% | [5]; at 3.7 µM 0% | [5]; at 11.0 µM 17% | [5]; at 33.0 µM 51% | [6]; at 1.2 µM 5% | [6]; at 3.7 µM 28% | [6]; at 11.0 µM 30% | [6]; at 33.0 µM 67% | [7]; at 1.2 µM 26% | [7]; at 3.7 µM 23% | [7]; at 11.0 µM 36% | [8]; at 1.2 µM 30% | [8]; at 3.7 µM 28% | [8]; [16] 11% | [8]; at 11.0 µM 31% | [8]; [17] 48% | [8]; at 50.0 µM 37.4% | [9]; at 1.2 µM 38% | [9]; at 3.7 µM 41% | [9]; [16] -13% | [9]; at 11.0 µM 54% | [10]; at 1.2 µM 3% | [10]; at 3.7 µM 2% | [10]; at 11.0 µM 14% | [10]; at 33.0 µM 64% | [11]; [16] 17% | [12]; [16] 39% | [12]; [17] 59% | [12]; at 50.0 µM 34.3% | [13]; at 1.2 µM -7% | [13]; at 3.7 µM -10% | [13]; [16] -12% | [13]; at 11.0 µM -4% | [13]; at 33.0 µM 50% | [14]; at 1.2 µM -41% | [14]; at 3.7 µM -53% | [14]; at 11.0 µM -22% | [14]; at 33.0 µM 60% | [1]; at 1.2 µM 26% | [1]; at 3.7 µM 23% | [1]; at 11.0 µM 36% | [15]; at 1.2 µM 34% | [15]; at 3.7 µM 43% | [15]; at 11.0 µM 35% | [2]; [16] 6% | [3]; at 1.2 µM 32% | [3]; at 3.7 µM 45% | [3]; at 11.0 µM 54%
active: [4]; at 100.0 µM 98% | [5]; at 100.0 µM 98% | [6]; at 100.0 µM 97% | [7]; at 33.0 µM 78% | [7]; at 100.0 µM 98% | [8]; at 33.0 µM 70% | [8]; at 100.0 µM 98% | [9]; at 33.0 µM 71% | [9]; [17] 78% | [9]; at 50.0 µM 86.2% | [9]; at 100.0 µM 97% | [10]; at 100.0 µM 98% | [11]; [17] 90% | [11]; at 50.0 µM 88.3% | [13]; [17] 97% | [13]; at 50.0 µM 90.1% | [13]; at 100.0 µM 97% | [14]; at 100.0 µM 98% | [1]; at 33.0 µM 78% | [1]; at 100.0 µM 98% | [15]; at 33.0 µM 74% | [15]; at 100.0 µM 99% | [2]; [17] 73% | [2]; at 50.0 µM 92.4% | [3]; at 33.0 µM 87% | [3]; at 100.0 µM 99%
